In PubChem BioAssay (NCI):
This is part of a sample that, as a whole, favours compounds with a hit. Of some 83,000 tested, about 20% had one in any assay.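 Percent growth is the endpoint: 0 to 100 indicates growth inhibition (40 means 60% inhibition), 0 means no net growth, and negative values indicate cell death.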 A number with no mark means an inactive call. Active and inactive are the calls of the source. The calls were made as follows: active = growth percent below 10; inactive = the rest.

Assays:
Assay in all cases: NCI-60 one-dose screen, 48 h (100 = growth as untreated, 0 = no growth, -100 = all killed)
Details in all cases: 10 µM
NCI-H23 lung = tested on: NCI-H23 lung
NCI-H226 lung = tested on: NCI-H226 lung
HOP-62 NSCLC = tested on: HOP-62 NSCLC
NCI-H460 lung = tested on: NCI-H460 lung
HOP-92 NSCLC = tested on: HOP-92 NSCLC
NCI-H522 lung = tested on: NCI-H522 lung
A549/ATCC NSCLC = tested on: A549/ATCC NSCLC
786-0 renal = tested on: 786-0 renal
COLO 205 colon = tested on: COLO 205 colon

Row | Compound | growth (NCI-H23 lung) | growth (NCI-H226 lung) | growth (HOP-62 NSCLC) | growth (NCI-H460 lung) | growth (HOP-92 NSCLC) | growth (NCI-H522 lung) | growth (A549/ATCC NSCLC) | growth (786-0 renal) | growth (COLO 205 colon)
1 | C=CCN(CC=C)C(=O)[C@H](CC)[C@@H]1CC[C@@H](C)[C@@H]([C@H](C)[C@@H](O)[C@@H](C)C(=O)[C@H](CC)C2O[C@]3(C=CC(=O)[C@]4(CC[C@@](C)([C@H]5CC[C@](O)(CC)[C@H](C)O5)O4)O3)[C@H](C)C[C@@H]2C)O1 (some centres not stated) | 18.6% | 13.8% | 31.4% | 15.2% | -8.35% (active) | 11.6% | 24.1% | 44.3% | 1.18% (active)
2 | CS(=O)(=O)c1nccc(-c2c(-c3ccc(OCCc4ccccc4)cc3)nc3sccn23)n1 | 91.8% | 44.8% | 104% | 101% | 75.8% | 94% | 101% | 99.3% | 115%
3 | COc1cc(Cc2cc(-c3ccccc3)n[nH]c2=O)cc(OC)c1OC | 65.5% | 68.5% | 73% | 44.5% | 35.8% | 52.9% | 53.5% | 74.3% | 56.3%
4 | COc1ccc(NC(=O)C2CC3C=CC2C3)c([N+](=O)[O-])c1 (configuration not stated) | 96% | 96.1% | 100% | 107% | 81.9% | 94.9% | 93.8% | 123% | 115%
5 | O=C(O)c1ccc(-n2cc(CNc3ccc(Oc4ccccc4)cc3)c(-c3ccccc3)n2)cc1 | 81.1% | 99.3% | 122% | 90.2% | 89% | 84.4% | 76.5% | 90.6% | 101%
6 | Oc1ccc(/C=N/N=C2c3ccccc3-c3ccccc32)c(O)c1 | 70.2% | 60.5% | 82.3% | 83.2% | 79.5% | 74.5% | 54.8% | 80.4% | 88%
7 | COc1cc2cc(Oc3ccc(NC(=O)Nc4ccc(Cl)c(Cl)c4)cc3)c(C)nc2cc1OC | 8.26% (active) | 7.74% (active) | 55.2% | 3.68% (active) | -9.31% (active) | -13.7% (active) | 4.35% (active) | 20.3% | 4.03% (active)
8 | C[n+]1c2ccccc2nc2ccccc21 | -9.78% (active) | 42.2% | -18.8% (active) | 17.3% | -10.7% (active) | -39.4% (active) | 24.1% | 10.9% | -25.3% (active)
9 | NS(=O)(=O)c1ccc(Br)cc1 | 96% | 110% | 82.1% | 108% | 94% | 86.2% | 81.8% | 89% | 98.5%
10 | COc1cc2cc(Oc3ccc(NC(=O)Nc4cccc(C(F)(F)F)c4)cc3)c(C)nc2cc1OC | 6.78% (active) | -23.5% (active) | 25% | 2.68% (active) | -29.5% (active) | -17.4% (active) | 3.09% (active) | 15.1% | -20.2% (active)
11 | COc1cc(/C=C/c2cc(/C=C/c3ccc(O)c(OC)c3)n(C(=O)Nc3ccc(C)cc3)n2)ccc1O | -10.4% (active) | -0.891% (active) | 11.6% | 10.1% | -15.4% (active) | -19.3% (active) | 4.71% (active) | -1.18% (active) | -25.8% (active)
12 | O=C(Nc1ccc(NS(=O)(=O)c2ccc(F)cc2)cc1)C12CC3CC(CC(C3)C1)C2 | 94.9% | 92% | 104% | 101% | 106% | 86.4% | 86.6% | 103% | 101%
13 | Nc1c(Br)cc(Br)c2c1[nH]c(=O)c1ccccc12 | 67% | 19.5% | 22.4% | 29.1% | 82.8% | 87.4% | 58.7% | 74.3% | 86.5%
14 | CCOC(=O)CN(c1sc(C)c(C)c1C(=O)OCC)S(=O)(=O)c1ccc(C)cc1 | 94.3% | 77.2% | 94.1% | 98% | 85.2% | 108% | 91.6% | 92.8% | 108%
15 | Nc1ccc(/C=N/Nc2ccnc3c(O)cccc23)c2cccnc12 | 74.6% | 84% | 64.4% | 25.9% | 88.1% | 41.3% | 42.6% | 50.7% | 104%
16 | O=C1c2ccccc2C(=O)c2c1ccc(C(Br)Br)c2Cl | 8.26% (active) | 80.4% | 96% | 78% | 42.7% | -72.9% (active) | 88.3% | -78.9% (active) | -33.4% (active)
17 | CNC(=O)c1cc(Oc2ccc3c(c2)sc2nc(-c4ccc(NC(=O)Nc5ccc(Cl)c(C(F)(F)F)c5)cc4)cn23)ccn1 | 84.7% | 101% | 79.1% | 92.5% | 88.6% | 59% | 79.8% | 72.6% | 89.6%
18 | COc1cc(-c2nn(-c3cccc(NC(=O)CCN4CCN(c5ccccc5)CC4)c3)cc2-c2ccncc2)ccc1Cl | 24.5% | 47.6% | 34.2% | 6.87% (active) | 4.23% (active) | 10.1% | 15.9% | 2.45% (active) | -36.9% (active)
19 | CCn1c(SCCc2ccccc2)nnc1-c1nn(-c2ccc(Cl)cc2Cl)c(-c2ccc(Cl)cc2)c1C | 62.2% | 58% | 101% | 73.7% | 85% | 61.1% | 65.1% | 72.9% | 77.7%
20 | CCOC(=O)c1cc(C(=O)c2cc(OC)c(OC)c(OC)c2)n2ncc3ccccc3c12 | 82.5% | 95.1% | 89.5% | 51.3% | 81.6% | 39.6% | 54.8% | 94.5% | 60.4%
21 | CC(C)c1cc(N=O)cc(C(C)C)c1O | 95.2% | 102% | 101% | 103% | 108% | 97.7% | 97% | 104% | 112%
22 | COc1cc2c(cc1NC(=O)C(Cl)Cl)-c1ccc(NC(=O)C(Cl)Cl)cc1C2 | 48.6% | 19.3% | -58.3% (active) | -51.6% (active) | 40.2% | 82.5% | -4.92% (active) | 48.4% | -86.5% (active)
23 | O=S(=O)(O)c1ccc(Cl)cc1 | 96% | 97.3% | 95.2% | 103% | 117% | 94.6% | 97% | 111% | 109%
24 | COc1cc2ncnc(NC3CCC(O)CC3)c2cc1OC (configuration not stated) | 91.2% | 92.7% | 99.2% | 102% | 89.7% | 81.6% | 85.9% | 85.5% | 102%
25 | COc1ccc(-c2n[nH]nc2-c2cc(OC)c3c(c2OC)OCO3)cc1 | 45.6% | 75% | 36.1% | 11.4% | 8.78% (active) | -12.8% (active) | 33.3% | 65.6% | 12.9%
26 | C/C=C/CSC(C)(C)C(=O)NC | 102% | 100% | 89.7% | 104% | 104% | 86% | 88.7% | 108% | 119%
27 | COc1ccc(N=Nc2cc(OC)c(OC)c(OC)c2)cc1 | 77.3% | 92.4% | 66.9% | 87.5% | 79.4% | 57% | 73% | 98.2% | 87.2%
28 | CCN(CC)CCCC(C)Nc1c2ccc(Cl)cc2nc2ccc(OC)cc12 (configuration not stated) | 44.7% | 36.7% | 3.18% (active) | 2.49% (active) | 27.7% | 21.1% | 17.1% | 25.6% | -71.9% (active)
